Several values for one entry are separate records, joined by “and”; a condition that tells them apart may be missing. Equal values may be shown once. Results filed as inconclusive are left out. Entries that show only a call come without a potency. Some structures have more than one record in an assay (separate samples or runs), and their calls can disagree. Activity calls are given as the source filed them. Unless noted, calls follow the shape of the dose curve; as a rule, active = well fitted curve in the direction sought with a large enough effect in the repeat runs; inconclusive = weak or mixed curves; inactive = no such curve, though single readings can be large; an effect the other way counts as inactive or inconclusive.
What was measured:
[1] = molecular target: Retinoic acid receptor RXR-alpha (Homo sapiens) (UniProt P19793); test: qHTS assay to identify small molecule agonists of the RXR signaling pathway (AID 1159527; calls by dose curve; also: nearly all actives have a fitted effect of over 35% in size; also: potency is read from the fitted curve at half-maximal effect)
Retinoic acid receptor RXR-alpha (Homo sapiens), sequence (P19793 whole entry, looked up): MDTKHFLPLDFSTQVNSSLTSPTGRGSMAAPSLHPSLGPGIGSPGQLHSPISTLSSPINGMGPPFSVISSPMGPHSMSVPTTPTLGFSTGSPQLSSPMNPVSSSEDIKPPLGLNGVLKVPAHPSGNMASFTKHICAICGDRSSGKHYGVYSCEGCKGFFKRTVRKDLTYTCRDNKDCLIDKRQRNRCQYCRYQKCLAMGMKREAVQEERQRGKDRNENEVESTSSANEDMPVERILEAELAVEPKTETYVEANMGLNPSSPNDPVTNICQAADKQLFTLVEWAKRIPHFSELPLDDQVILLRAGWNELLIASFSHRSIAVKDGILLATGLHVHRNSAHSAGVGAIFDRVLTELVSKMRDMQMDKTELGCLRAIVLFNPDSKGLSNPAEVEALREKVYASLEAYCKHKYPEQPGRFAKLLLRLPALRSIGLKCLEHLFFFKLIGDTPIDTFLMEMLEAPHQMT
How it was run: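 Using 9-cis retinoic acid as the reference agonist, chemicals were tested in HEK 293T cells […] for 16 hr; substrate loading lasted 2 hr at room temperature.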

[2] = qHTS assay to identify small molecule antagonists of the retinoid acid receptor (RAR) signaling pathway - cell viability counter screen (AID 1159551); also: nearly all actives have a fitted effect of over 35% in size
How it was run: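 C3RL4 RARE-luciferase line; cpds + retinol 1 uM final, 6 h, 37 C/5% CO2; CellTiter-Glo ATP luminescence, 30 min RT.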

[3] = qHTS assay to identify small molecule antagonists of the retinoic acid receptor (RAR) signaling pathway (AID 1159552; also: nearly all actives have a fitted effect of over 50% in size)
How it was run: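 Test chemicals and DMSO controls were pin-transferred onto C3RL4 cells a day after seeding; retinol (1 uM final) followed at once. Luminescent reporter output was quantified after 6 hr of co-incubation and 30 min with detection reagent.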

[4] = qHTS assay to identify small molecule agonists of the retinoic acid receptor (RAR) signaling pathway (AID 1159553); also: potency is read from the fitted curve at half-maximal effect
How it was run: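 RARE-luc C3RL4 cells; overnight attachment 37 C/5% CO2; compound (DMSO) 6 hr; luciferase reagent, 30 min RT; luminescence read-out.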

[5] = qHTS assay to identify small molecule agonists of the RXR signaling pathway - cell viability counter screen (AID 1159529); also: nearly all actives have a fitted effect of over 50% in size; also: potency is read from the fitted curve at half-maximal effect
How it was run: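 Compounds dissolved in DMSO were pinned onto HEK 293T cells carrying a beta-lactamase reporter under RXR-alpha control and incubated 16 hr. Cytotoxicity was then quantified by CellTiter-Glo luminescence.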

[6] = qHTS assay to identify small molecule antagonists of the estrogen related receptor (ERR) signaling pathway - cell viability counter screen (AID 1224818); also: series mostly up to about 46 µM
How it was run: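 Fluorescence from CellTiter-Fluor, read 30 min after reagent addition at 37 C, measured viability of ERR cells exposed to compounds for 17.5 h. Cells had settled 6 h before dosing.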

[7] = qHTS assay to identify small molecule antagonists of the estrogen related receptor signaling pathway with the pleiotropic PPARgamma coactivator (PGC) cell viability counter screen (AID 1224822; also: series mostly up to about 46 µM)
How it was run: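 Fluorescence read-out of CellTiter-Fluor after 30 min at 37 C; PGC/ERR cells, 2,000 per well, had been exposed to DMSO-dissolved compounds for 17.5 h following a 6 h pre-incubation.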

With `OC[C@H]1O[C@@H]2O[C@H]3[C@H](O)[C@@H](O)[C@@H](O[C@H]4[C@H](O)[C@@H](O)[C@@H](O[C@H]5[C@H](O)[C@@H](O)[C@@H](O[C@H]6[C@H](O)[C@@H](O)[C@@H](O[C@H]7[C@H](O)[C@@H](O)[C@@H](O[C@H]8[C@H](O)[C@@H](O)[C@@H](O[C@H]1[C@H](O)[C@H]2O)O[C@@H]8CO)O[C@@H]7CO)O[C@@H]6CO)O[C@@H]5CO)O[C@@H]4CO)O[C@@H]3CO` the Potency [1] was “inactive”, the Potency [2] was “inactive” and the Potency [3] was “inactive”. The Potency [4] was “inactive”.
In the case of `COc1ccc(C(=O)CC(=O)c2ccc(C(C)(C)C)cc2)cc1`, the Potency [1] was “inactive”, the Potency [5] was “inactive” and the Potency [2] was “inactive”. The Potency [3] was “inactive” and the Potency [4] was 58.7 µM (active) and inactive.
In the case of `Cc1ncc[nH]1`, the Potency [1] was “inactive”, the Potency [2] was “inactive” and the Potency [3] was “inactive”. The Potency [4] was “inactive”.
With `NC=O` the Potency [1] was “inactive”, the Potency [5] was “inactive” and the Potency [2] was “inactive”. For the same compound, the Potency [3] was “inactive” and the Potency [4] was “inactive”.
With `CCCCOCCOCCOCCO` the Potency [1] was “inactive”, the Potency [2] was “inactive” and the Potency [3] was “inactive”.
In the case of `CCCCC(CC)COP(=O)(OCC(CC)CCCC)OCC(CC)CCCC` (stereo not drawn), the Potency [1] was “inactive” and the Potency [2] was “inactive”.
In the case of `Brc1cc(Oc2cc(Br)c(Br)c(Br)c2Br)c(Br)c(Br)c1Br`, the Potency [1] was “inactive”, the Potency [5] was 1.39 µM (active) and inactive and the Potency [2] was “inactive”. For the same compound, the Potency [3] was “inactive” and the Potency [4] was “inactive”.
For `c1ccc(Nc2ccccc2)cc1`, the Potency [1] was “inactive”, the Potency [2] was “inactive” and the Potency [3] was “inactive”. The Potency [4] was “inactive”.
In the case of `OCCO`, the Potency [1] was “inactive”, the Potency [2] was “inactive” and the Potency [3] was “inactive”. The Potency [4] was “inactive”.
For `CCCc1c(OCCCCc2nn[nH]n2)ccc(C(C)=O)c1O`, the Potency [1] was 54.9 µM (active) and 23.9 µM (active) and the Potency [2] was “inactive”.
For `O=CCc1ccccc1`, the Potency [1] was “inactive”, the Potency [2] was “inactive” and the Potency [3] was “inactive”. For the same compound, the Potency [4] was “inactive”.
For `CC(C)CC(C)(O)C#CC(C)(O)CC(C)C` (stereo not drawn), the Potency [1] was 12.1 µM (active) and inactive, the Potency [5] was “inactive” and the Potency [2] was “inactive”. For the same compound, the Potency [3] was “inactive” and the Potency [4] was “inactive”.
With `CCCCCCCCCC(=O)OC` the Potency [1] was “inactive”, the Potency [2] was “inactive” and the Potency [3] was “inactive”. For the same compound, the Potency [4] was “inactive”.
In the case of `COC(=O)c1ccccc1`, the Potency [1] was “inactive” and the Potency [2] was “inactive”.
In the case of `c1cc(-c2ccncc2)ccn1`, the Potency [1] was “inactive”, the Potency [2] was “inactive” and the Potency [3] was “inactive”. The Potency [4] was “inactive”.
In the case of `CCC(C)CO` (stereo not drawn), the Potency [1] was “inactive”, the Potency [2] was “inactive” and the Potency [3] was “inactive”. For the same compound, the Potency [4] was “inactive”.
With `C[C@]12CCC(=O)C=C1CC[C@@H]1[C@@H]2C(=O)C[C@@]2(C)[C@H]1CC[C@]2(O)C(=O)CO` the Potency [1] was “inactive”, the Potency [5] was “inactive” and the Potency [2] was “inactive”. The Potency [3] was “inactive”, the Potency [4] was “inactive” and the Potency [6] was “inactive”. For the same compound, the Potency [7] was “inactive”.
